“And” between values parts separate entries of the source, which are not always exact repeats. Equal values may be shown once. Inconclusive results are not listed. A call without a number means that no potency is given here. More than one record can exist for a structure, and the calls need not agree. The source made the active and inactive calls. Unless noted, calls come from the whole dose curve; as a rule, active = well fitted curve in the direction sought with a large enough effect in the repeat runs; inconclusive = weak or mixed curves; inactive = no such curve, though single readings can be large; an effect the other way counts as inactive or inconclusive.
Experiments:
[1] = qHTS assay to identify small molecule antagonists of the thyroid receptor (TR) signaling pathway - cell viability counter screen (AID 743064); note: nearly all actives have a fitted effect of over 50% in size
In short: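 Plate GH3.TRE-Luc cells; incubate 4 h at 37 °C; add compound, then T3 to 1 nM final; incubate 23.5 h; add CellTiter-Fluor; incubate 30 min at 37 °C, 5% CO2; read fluorescence.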

[2] = qHTS assay to identify small molecule antagonists of the thyroid receptor (TR) signaling pathway (AID 743065); note: nearly all actives have a fitted effect of over 55% in size; note: potency is the fitted concentration of half-maximal effect
In short: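 Antagonism measured as loss of luciferase signal in GH3 cells stably carrying a TRE-luciferase reporter, co-treated with compound and T3 (1 nM final) for 23.5 h at 37 C. Viability was read in the same well by CellTiter-Fluor.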

[3] = system: thyroid hormone receptor (rat, GH3 cells); assay: qHTS assay to identify small molecule agonists of the thyroid receptor (TR) signaling pathway (AID 743066; calls by dose curve)
[4] = target: Estrogen receptor (Homo sapiens) (UniProt P03372); assay: qHTS assay to identify small molecule antagonists of the estrogen receptor alpha (ER-alpha) signaling pathway (AID 743069; active = well fitted curve in the direction sought with a large enough effect in the signal ratio in the repeat runs, not every such curve was filed as active; the % refers to the signal ratio)
Estrogen receptor (Homo sapiens), sequence (P03372 whole entry, looked up): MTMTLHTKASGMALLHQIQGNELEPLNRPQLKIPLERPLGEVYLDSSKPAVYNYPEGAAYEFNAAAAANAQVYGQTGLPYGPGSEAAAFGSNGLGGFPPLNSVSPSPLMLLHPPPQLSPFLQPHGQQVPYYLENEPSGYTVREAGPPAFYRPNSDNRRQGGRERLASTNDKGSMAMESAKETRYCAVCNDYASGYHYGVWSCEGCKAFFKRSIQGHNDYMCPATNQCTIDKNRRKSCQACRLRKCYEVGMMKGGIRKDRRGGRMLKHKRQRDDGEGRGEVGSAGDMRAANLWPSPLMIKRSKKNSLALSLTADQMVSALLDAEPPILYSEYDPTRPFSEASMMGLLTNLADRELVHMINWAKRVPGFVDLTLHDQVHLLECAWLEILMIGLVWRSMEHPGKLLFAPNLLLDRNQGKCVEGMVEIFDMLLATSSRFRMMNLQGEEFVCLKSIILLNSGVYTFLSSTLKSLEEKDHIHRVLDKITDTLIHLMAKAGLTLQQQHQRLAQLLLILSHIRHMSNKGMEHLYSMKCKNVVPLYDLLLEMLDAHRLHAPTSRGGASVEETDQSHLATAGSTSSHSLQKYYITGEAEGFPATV
In short: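 Fluorescence intensity from a beta-lactamase FRET substrate served as the read-out. Cells: HEK293 with stably integrated ER-alpha-UAS-bla reporter. Agonist 17beta-estradiol was co-added with compounds; incubation 18 hr at 37C, substrate 2 hr at room temperature.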

[5] = qHTS assay to identify small molecule antagonists of the estrogen receptor alpha (ER-alpha) signaling pathway - cell viability counter screen (AID 743074; calls by dose curve; note: nearly all actives have a fitted effect of over 45% in size)
[6] = target: Estrogen receptor (Homo sapiens) (UniProt P03372); assay: qHTS assay to identify small molecule agonists of the estrogen receptor alpha (ER-alpha) signaling pathway (AID 743075; calls by dose curve)
[7] = target: Estrogen receptor (Homo sapiens) (UniProt P03372); assay: qHTS assay to identify small molecule agonists of the estrogen receptor alpha (ER-alpha) signaling pathway using the BG1 cell line (AID 743079); conditions: BG1Luc4E2 cells, ERE-luciferase agonist, 22 h; activation: at 70.3 µM (top of the series) unless noted; note: nearly all actives have a fitted effect of over 20% in size; note: potency is the fitted concentration of half-maximal effect
[8] = qHTS assay to identify small molecule antagonists of the estrogen receptor alpha (ER-alpha) signaling pathway using the BG1 cell line (AID 743080; calls by dose curve;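 note: BG1 cells stimulated with 17beta-estradiol alongside compound; nearly all actives have a fitted effect of over 25% in size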; note: potency is the fitted concentration of half-maximal effect)
In short: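 BG1Luc4E2, endogenous ER-alpha, 4xERE-luc; 5 d charcoal-stripped FBS, phenol red free; 24 h plating; cpd + 17beta-estradiol 21.5 h, 37 C/5% CO2; CellTiter-Fluor viability 30 min, then ONE-Glo luciferase 30 min RT.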

[9] = qHTS assay to identify small molecule antagonists of the estrogen receptor alpha (ER-alpha) signaling pathway using the BG1 cell line - cell viability counter screen (AID 743081);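 note: compound given together with 17beta-estradiol as the ER stimulus; nearly all actives have a fitted effect of over 45% in size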
Aromatase (Homo sapiens) = Aromatase (Homo sapiens) (UniProt P11511); assay: qHTS assay to identify aromatase inhibitors (AID 743083); note: nearly all actives have a fitted effect of over 55% in size; note: potency is the fitted concentration of half-maximal effect
Aromatase (Homo sapiens), sequence (P11511 whole entry, looked up): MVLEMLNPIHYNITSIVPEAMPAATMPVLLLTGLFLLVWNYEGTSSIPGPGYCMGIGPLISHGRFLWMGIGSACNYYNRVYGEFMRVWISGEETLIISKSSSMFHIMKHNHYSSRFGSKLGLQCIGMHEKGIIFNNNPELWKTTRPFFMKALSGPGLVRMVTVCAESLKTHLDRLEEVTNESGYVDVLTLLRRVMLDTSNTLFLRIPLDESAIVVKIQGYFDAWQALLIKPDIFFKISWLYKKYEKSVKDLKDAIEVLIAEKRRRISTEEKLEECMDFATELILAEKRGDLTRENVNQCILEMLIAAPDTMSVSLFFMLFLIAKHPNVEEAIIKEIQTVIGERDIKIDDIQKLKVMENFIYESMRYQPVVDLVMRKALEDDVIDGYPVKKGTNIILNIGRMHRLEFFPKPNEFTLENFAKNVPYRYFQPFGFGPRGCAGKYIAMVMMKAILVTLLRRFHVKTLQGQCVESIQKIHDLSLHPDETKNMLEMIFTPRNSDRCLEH

SMILES	Potency [1]	Potency [2]	Potency [3]	Potency [4]	Potency [5]	Potency [6]	Potency [7]	Potency [8]	Potency [9]	Potency (Aromatase (Homo sapiens))
CCCCCCC(=O)O	inactive	inactive	inactive	inactive	inactive	inactive	inactive	inactive	inactive	inactive
CC/C(C)=N/O	inactive	inactive	inactive	–	inactive	–	–	–	inactive	–
O=C(Cl)c1ccc(C(=O)Cl)cc1	inactive	inactive	inactive	–	inactive	inactive	inactive	inactive	inactive	inactive
CN1CCCC1=O	inactive	inactive	inactive	–	inactive	inactive	inactive	inactive	inactive	inactive
COC(=O)CCCCC(=O)OC	inactive	inactive	inactive	–	inactive	inactive	inactive	inactive	inactive	inactive
CCc1cccc(O)c1	inactive	inactive	inactive	inactive	inactive	inactive	inactive	inactive	inactive	inactive
CCCCCCCCO	inactive	inactive	inactive	–	inactive	inactive	inactive	inactive	inactive	inactive
Cc1ccncc1	inactive	inactive	inactive	–	inactive	inactive	inactive	inactive	inactive	inactive
CCCCCCCC(=O)O	inactive	inactive	inactive	–	inactive	inactive	inactive	inactive	inactive	inactive
OCC(O)CS (stereo unspecified)	inactive	inactive	inactive	–	inactive	inactive	11.9 µM (active) and inactive	inactive	inactive	inactive
OC[C@H]1O[C@@H](Oc2ccc(O)cc2)[C@H](O)[C@@H](O)[C@@H]1O	inactive	inactive	inactive	–	inactive	inactive	inactive	inactive	inactive	inactive
NC(=O)NC(N)=O	inactive	inactive	inactive	–	inactive	inactive	inactive	inactive	inactive	inactive
CC1(C)C(=O)N(Cl)C(=O)N1Cl	inactive	inactive	inactive	inactive	inactive	inactive	77 µM (active) and inactive	inactive	inactive	inactive
O=C1C(N(CO)C(=O)NCO)N(CO)C(=O)N1CO (stereo unspecified)	inactive	inactive	inactive	–	inactive	inactive	inactive	inactive	inactive	inactive
CC(=O)OCc1ccc2c(c1)OCO2	inactive	inactive	inactive	–	inactive	–	–	–	inactive	inactive
CC(C)c1ccc(C(C)C)cc1	–	inactive	inactive	–	inactive	inactive	inactive	inactive	inactive	inactive
CCCN(CCC)C(=O)SCC	inactive	inactive	–	–	inactive	inactive	inactive	inactive	inactive	inactive
Cc1ccc(Cl)cc1	inactive	–	–	inactive	inactive	inactive	inactive	inactive	inactive	inactive
COc1ccc2cc3[n+](cc2c1OC)CCc1cc2c(cc1-3)OCO2	inactive	61.6 µM (active)	inactive	–	–	inactive	–	26.6 µM (active)	–	inactive
COc1cc(NC(=O)CC(C)=O)c(OC)cc1Cl	inactive	–	inactive	–	inactive	inactive	inactive	inactive	inactive	inactive and 12.2 µM (active)
CCCCCCCCC(=O)O	–	inactive	inactive	inactive	inactive	inactive	inactive	inactive	inactive	inactive
O=Cc1ccc(CO)o1	–	inactive	inactive	–	inactive	inactive	inactive	inactive	inactive	inactive
CO[Si](CCCNCCN)(OC)OC	inactive	inactive	inactive	–	inactive	–	–	–	inactive	inactive
CCn1cc(C(=O)O)c(=O)c2cc3c(cc21)OCO3	inactive	inactive	inactive	–	inactive	–	–	–	inactive	inactive
COc1c2ccoc2cc2oc(=O)ccc12	–	inactive	inactive	–	inactive	inactive	inactive	inactive	inactive	inactive

Reference: PubChem BioAssay (Tox21)
